An excerpt weighted towards active compounds, which were near 12% of everything screened.
BAZ2B block: blocks human BAZ2B. Q9UIF8. AlphaScreen BAZ2B-H3K14Ac peptide displacement. Potency, µM (top dose mostly 114 µM), inactives show at the top dose activity change, negative = inhibition, usual class: inhibitors. hit rate 4.4% among 360,000; further: on the % scale 0 is the no-effect control and ±100 the full control effect; nearly all actives have a fitted effect of over 60% in size
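Complex of BAZ2B and biotin-H3K14Ac (50 nM apiece) forms over 30 min at RT, then faces library compounds up to 110 uM for another 30 min; AlphaScreen beads added, 20 min dark incubation, luminescence read.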
HP1b binding inh: HP1-beta chromodomain-methylated histone interaction inhibition. P83916. AlphaScreen HP1-beta / biotin-H3K9me3 peptide binding. Potency, µM (titrated, usually from 114 µM), for inactives: at the top dose activity change, negative = inhibition, most hits filed as inhibitors. hit rate 0.56% among 390,000; further: nearly all actives have a fitted effect of over 70% in size
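AlphaScreen: HP1-beta (50 nM) preformed 30 min with biotin-H3(1-18)K9me3 peptide (50 nM) in PBS pH 7.4, 0.01% Tween-20. Compound added for 30 min at RT, then streptavidin donor/nickel chelate acceptor beads (10 ug/mL) for 30 min.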
JMJD2A Tudor inh: blocks the human JMJD2A Tudor domain; AlphaScreen JMJD2A-Tudor / H3K4me3 peptide binding; Potency, µM (titrated, usually from 114 µM), for inactives: top-dose activity change, negative = inhibition, actives largely listed as inhibitors; hit rate 4.4% among 390,000; AID 504339; further: on the % scale 0 is the no-effect control and ±100 the full control effect; nearly all actives have a fitted effect of over 50% in size
Sfp PPTase inh: Sfp phosphopantetheinyl transferase inhibition; hit rate 3.5% among 310,000; Biochemical Sfp PPTase activity, qHTS; Potency, µM, without a hit: largest response in the series, negative = inhibition, hits mostly inhibitors; Q9F4F7;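 further: the enzyme is Sfp with the accession as filed and its product quenches rhodamine fluorescence; 0% = enzyme reaction without inhibitor and -100% = no enzyme wells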
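Step 1, compound plus 15 nM Sfp-PPTase, 15 min, room temperature. Step 2, add rhodamine-CoA (5 uM) and BHQ-2-YbbR (12.5 uM). Step 3, read 525/598 nm fluorescence at 0 and 30 min.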
PLK1 PBD block: blocks phosphopeptide binding to human PLK1 polo-box domain | Potency, µM, for the others: max response, negative = inhibition, actives largely listed as inhibitors | AID 720504 | Plk1 PBD binding of FITC phosphopeptide, fluorescence polarization | P53350 | hit rate 2.8% among 360,000; further: series mostly up to about 57 µM; on the % scale 0 is the no-effect control and ±100 the full control effect; nearly all actives have a fitted effect of over 65% in size
Target sequence (P53350 whole entry, looked up, the tested form may be a part): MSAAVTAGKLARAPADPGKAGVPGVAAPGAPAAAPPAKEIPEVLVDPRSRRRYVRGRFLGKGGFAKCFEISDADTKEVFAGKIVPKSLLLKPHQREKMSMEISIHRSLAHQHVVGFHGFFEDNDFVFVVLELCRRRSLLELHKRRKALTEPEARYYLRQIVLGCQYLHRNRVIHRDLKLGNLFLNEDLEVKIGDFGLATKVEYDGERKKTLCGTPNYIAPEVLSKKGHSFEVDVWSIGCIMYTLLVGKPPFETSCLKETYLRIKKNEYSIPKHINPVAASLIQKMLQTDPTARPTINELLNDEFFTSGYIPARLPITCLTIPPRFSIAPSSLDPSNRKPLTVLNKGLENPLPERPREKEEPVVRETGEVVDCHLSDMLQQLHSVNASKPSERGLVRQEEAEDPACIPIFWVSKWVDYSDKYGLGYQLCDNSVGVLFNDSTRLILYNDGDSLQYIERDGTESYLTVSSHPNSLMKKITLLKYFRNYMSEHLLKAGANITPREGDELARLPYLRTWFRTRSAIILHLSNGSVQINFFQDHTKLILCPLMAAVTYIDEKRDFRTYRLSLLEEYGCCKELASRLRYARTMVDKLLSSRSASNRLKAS
G9a block: G9a (human) methyltransferase inhibition; G9a H3K9 monomethylation, AlphaScreen, 2 h; Potency, µM (highest dose often 102 µM), for the others: at the highest dose activity, negative = inhibition, most hits filed as inhibitors; hit rate 8.8% among 350,000; further: on the % scale 0 is the no-effect control and ±100 the full control effect; nearly all actives have a fitted effect of over 75% in size
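AlphaScreen read-out: biotin-H3K9 peptide (500 nM) methylation by 20 nM enzyme with 20 uM SAM, 2 h at room temperature after 15 min compound preincubation; anti-monomethyl H3K9 antibody plus donor/acceptor beads, 10 min dark.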
Starred values were filed as active, the others as inactive; [ ] = dose if it differs, or a comment. The call rests on the fitted dose curve; in most records, active means well fitted curve in the direction sought with a large enough effect; inconclusive means small, poorly fitted or top-dose-only effect, or another doubt; inactive means no such curve, though single readings can be large; an effect the other way counts as inactive or inconclusive. Potency means the concentration at half of the fitted maximal effect.

`CCOc1ccc(NC(=S)N(CCc2c(C)[nH]c3ccc(C)cc23)Cc2ccco2)cc1` gave BAZ2B block -6%, HP1b binding inh -4%, JMJD2A Tudor inh inconclusive, Sfp PPTase inh 9%, PLK1 PBD block -3% and G9a block 71µM*.
`CCOC(=O)CN1C(=O)C(O)=C(C(C)=O)C1c1ccc([N+](=O)[O-])cc1` (configuration not stated) gave BAZ2B block inconclusive, HP1b binding inh 38%, JMJD2A Tudor inh -18%, Sfp PPTase inh -11%, PLK1 PBD block -1% and G9a block inconclusive.
For O=C(COC(=O)c1cc([N+](=O)[O-])ccc1N1CCOCC1)Nc1ccc(Cl)cn1 the results were BAZ2B block -33%, HP1b binding inh -9%, JMJD2A Tudor inh inconclusive, Sfp PPTase inh 8%, PLK1 PBD block -6% and G9a block -15%.
`O=C(O)/C(=C\c1ccco1)NC(=O)c1ccc(Br)o1` gave HP1b binding inh 10%, JMJD2A Tudor inh inconclusive and PLK1 PBD block -16%.
For O=S(=O)(NCc1ccccc1)c1cccc2cccnc12 the results were BAZ2B block -4%, HP1b binding inh 38%, JMJD2A Tudor inh -4%, Sfp PPTase inh 3%, PLK1 PBD block -5% and G9a block 16%[12.7 µM].
CCN(CC)c1ccc(NC(=O)COc2ccccc2C#N)cc1S(=O)(=O)Nc1ccc(OC)cc1 was read as BAZ2B block -5%, HP1b binding inh -13%, JMJD2A Tudor inh -26%, Sfp PPTase inh -16%, PLK1 PBD block inconclusive and G9a block inconclusive.
COCCNc1ncncc1-c1ccccc1OC was read as Sfp PPTase inh 11% and G9a block -8%[0.501 µM].
For Clc1ccc(-c2csc(Nc3ccccc3)[n+]2Cc2ccco2)c(Cl)c1 the results were BAZ2B block 25µM*, HP1b binding inh inconclusive, JMJD2A Tudor inh -36%, Sfp PPTase inh inconclusive, PLK1 PBD block -8% and G9a block 32µM*.
Screening C=C(C)C(=O)Nc1cccc(C2=NOC3(C2)C[C@@H](C(N)=O)N(C(=O)/C(C)=C/C)C3)c1 (some centres not stated) returned BAZ2B block 1.8µM*, HP1b binding inh 3.5µM*, JMJD2A Tudor inh 3.2µM*, Sfp PPTase inh 6%, PLK1 PBD block inconclusive and G9a block inconclusive.
Screening C=CCSc1nc2ccccc2n1C(=O)/C=C/c1ccc(OC)c(OC)c1 returned BAZ2B block 5%, HP1b binding inh 9%, JMJD2A Tudor inh 0%, Sfp PPTase inh 28µM* and PLK1 PBD block -11%.
COc1cccc(N2CCN(c3ccc4nnc(CCC(=O)N5CCC(C)CC5)n4n3)CC2)c1 was read as BAZ2B block -23%, HP1b binding inh 0%, JMJD2A Tudor inh inconclusive, Sfp PPTase inh 6%, PLK1 PBD block 24µM* and G9a block -22%.
`O=C(c1cccc(F)c1)N1CCCc2ccccc21` gave BAZ2B block 3%, HP1b binding inh 31%, JMJD2A Tudor inh -15%, Sfp PPTase inh 8%, PLK1 PBD block -1% and G9a block -6%.
Screening C[C@H](N)C(=O)O returned Sfp PPTase inh 16%.
`OCCNCCCCOc1cccc(Br)c1` gave BAZ2B block 3%, HP1b binding inh 47%, JMJD2A Tudor inh -5%, Sfp PPTase inh -18%, PLK1 PBD block 0% and G9a block -19%[59 µM].
Screening Cc1ccc(-c2csc3ncnc(Nc4ccc(N5CCOCC5)cc4)c23)cc1 returned BAZ2B block 45µM*, HP1b binding inh inconclusive, JMJD2A Tudor inh -35%[11.4 µM], Sfp PPTase inh inconclusive, PLK1 PBD block 27µM* and G9a block inconclusive.
`CCCC(O)(CCC)C(=O)NN1CCCCC1` gave BAZ2B block -1%, HP1b binding inh -9%, JMJD2A Tudor inh inconclusive, Sfp PPTase inh 1%, PLK1 PBD block 19µM* and G9a block 26%[0.501 µM].
CCN(CC)CCN(C(=O)c1ccc(C(=O)c2ccccc2)cc1)c1nc2cc3c(cc2s1)OCO3 was read as BAZ2B block inconclusive, HP1b binding inh 3%, JMJD2A Tudor inh inconclusive, Sfp PPTase inh -10%, PLK1 PBD block -2% and G9a block 40µM*.
`O=C(COc1cccc2ccccc12)N/N=C/c1ccncc1` gave BAZ2B block -13%, HP1b binding inh 25%, JMJD2A Tudor inh -11%, Sfp PPTase inh 0%, PLK1 PBD block -5% and G9a block -1%.
For Cc1ccc(-c2csc(=Nc3ccccc3)n2CCCO)cc1 the results were BAZ2B block 45µM*, HP1b binding inh inconclusive, JMJD2A Tudor inh 35µM* and G9a block 16µM*.
`COc1ccccc1-n1cc2c([N+](=O)[O-])cc([N+](=O)[O-])cc2n1` gave BAZ2B block inconclusive, HP1b binding inh 25%, JMJD2A Tudor inh -27%, Sfp PPTase inh 8%, PLK1 PBD block -6% and G9a block 10µM*.
For O=C1/C(=C\c2ccco2)SC(=S)N1C1CCS(=O)(=O)C1 (configuration not stated) the results were BAZ2B block 40µM*, HP1b binding inh inconclusive, JMJD2A Tudor inh 56µM*, Sfp PPTase inh 32µM* and PLK1 PBD block -22%.
For CC(=O)OCC1=C(C(=O)O)N2C(=O)C(NC(=O)CSc3ccncc3)[C@@H]2SC1 (some centres not stated) the results were Sfp PPTase inh -13% and G9a block -31%[2.33 µM].
Screening CCOc1ccc(-n2c(C)nc(O)c2N=Nc2ccccc2)cc1 returned BAZ2B block inconclusive, HP1b binding inh -7%, JMJD2A Tudor inh inconclusive, Sfp PPTase inh -3%, PLK1 PBD block -12% and G9a block 1.4µM*.
CNC(=O)[C@H]1O[C@@H](n2cnc3c(NCc4cccc(I)c4)nc(Cl)nc32)[C@H](O)[C@@H]1O was read as BAZ2B block -1%, HP1b binding inh 23%, JMJD2A Tudor inh -26%, Sfp PPTase inh -14%, PLK1 PBD block 0% and G9a block -5%[59 µM].
Screening O=C(Oc1ccc(-c2cnc3ccccc3n2)cc1)c1ccc(Cl)c([N+](=O)[O-])c1 returned BAZ2B block 9%, HP1b binding inh 7%, JMJD2A Tudor inh -10%, Sfp PPTase inh 3%, PLK1 PBD block -13% and G9a block inconclusive.
For CC(C)(C)c1ccc(C(=O)Nc2ccc(N3CCOCC3)cc2)cc1 the results were BAZ2B block -9%, HP1b binding inh -3%, JMJD2A Tudor inh -25%, Sfp PPTase inh -3%, PLK1 PBD block -4% and G9a block -13%[12.7 µM].
